# High-throughput results: PubChem, National Center for Advancing Translational Sciences (NCATS)
# IP6K1 inhibitor: IP6K1 kinase inhibition; Q92551; IP6K1 kinase, ADP-Glo luminescence, 2 h; active compounds read low; activity change, % (series mostly up to about 58 µM); 0.81% of 140,000 active; in the data active means activity change below about -25%; further: on the % scale 0 is the no-effect control and ±100 the full control effect
#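 ADP-Glo luminescence measures ADP made by human IP6K1 during a 2 h RT reaction with ATP/IP6 (mix at 1.3 mM/130 uM); top library doses 57.5 and 19.1 uM final.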
# KDM5B inh: KDM5B demethylase inhibition. 2.6% of 220,000 active. KDM5B demethylase, FDH-coupled NADH fluorescence (FDH is formaldehyde dehydrogenase). Q9UGL1. AID 1347165. Potency, µM (top dose mostly 57.7 µM), most hits filed as inhibitors; active means well fitted inhibition curve with a large enough effect; inconclusive means small, poorly fitted or top-dose-only effect; inactive means no such curve, though single readings can be large or run the other way; further: potency means the concentration at half of the fitted maximal effect; 0% is about no effect; nearly all actives have a fitted effect of over 70% in size
#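 Coupled FDH/NAD⁺ fluorescence readout. KDM5BΔAP 200 nM final; compound titration, 10 min RT preincubation; substrate mix 12.5 µM H3K4me3, 25 µM 2-OG, 50 µM Fe(II), 100 µM ascorbate, 0.25 mM NAD⁺, 0.25 U/mL FDH; ΔRFU over 30 min.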
# Numbers without * were called inactive; i = inactive; ? = inconclusive; . = no result shown; ! = a repeat was not active; [ ] = dose if it differs, or a comment. A selection: hits, their analogues and other compounds. The true share with any hit is near 2.7%.
SMILES,IP6K1 inhibitor,KDM5B inh
CC(Oc1ccccc1)c1nc(-c2ccc(Br)cc2)no1 (stereo not given),.,i
O=C1CN(C(=O)c2cc(-c3cccnc3)nc3ccccc23)CCN1,.,i
COc1ccc(S(=O)(=O)N2CCCCCC2)cc1NC(=O)CSc1nnc2ccccn12,.,i
CC(C)C(NCC(N)=O)c1cccs1 (stereo not given),.,i
N#C/C(=C\c1ccc(OC(=O)c2ccccc2)cc1)C(=O)Nc1ccccc1,.,i
Cc1cc2cc(-c3c(C)noc3C)nc(-c3ccc(CO)cc3)c2o1,-18.0,?
O=C(N[C@H]1CCN2C(=O)c3cc(-c4cccs4)ccc3NC(=O)[C@H]12)c1cccc(F)c1,-9.7,28.2µM*
CCOc1cc(/C=C2\NC(=O)NC2=O)c(Br)cc1O,.,i
O=C(Nc1cccc(F)c1)c1cc2n(n1)CC(c1ccc(Br)cc1)OC2 (stereo not given),5.4,25.1µM*
CC(C)CNc1ccc2c(n1)C(C)(C(=O)NC1CCN(C)CC1)CN(Cc1ccccc1)C2 (stereo not given),-0.3,i
Cc1c(Cl)cccc1NC(=O)C1CCCc2ccccc21 (stereo not given),.,i
O=C(Nc1nccs1)C1CC(=O)N(c2n[nH]c3cccc(F)c23)C1 (stereo not given),-1.5,i
Cc1cccc(C(=O)N2CCCC(c3noc(-c4cc5c(=O)[nH]c(C)cn5n4)n3)C2)c1 (stereo not given),0.0,i
O=C(OCc1coc(-c2ccc(F)cc2)n1)c1ccc2nccnc2c1,.,i
C[S+](=O)([O-])NC1CCN(c2ccnc3ccnn23)CC1,0.2,.
COC(=O)c1ccc(OC(=O)C2(c3ccccc3)CCCC2)cc1,.,i
Cc1ccc2c(CN(C)CCOc3ccccc3)cc(=O)oc2c1,.,i
Cc1cc(C(=O)Nc2ccc(C(=O)N(C)C)cc2)c2ccccc2n1,.,i
CC1=C[C@@H](CNC(=O)c2ccccc2)[C@H](C(C)C)C[C@H]1Cc1nnc(-c2cncn2C)o1,12.5,i
O=C(CSc1nnc(-c2ccco2)n1C1CCCCC1)N1CCN(c2ccc(O)cc2)CC1,.,i
O=[S+]1([O-])c2cnccc2OC(COc2ccccc2)CN1C1Cc2ccccc2C1 (stereo not given),17.3,.
CCc1ccc(NC(=O)CN(c2cc(C)cc(C)c2)S(=O)(=O)c2c(C)[nH]c(=O)[nH]c2=O)cc1,-14.6,i[11.5 µM]
CNC(=O)c1cn2cc(-c3ccc(F)cc3)sc2n1,-21.0,.
O=C(Nc1ccsc1)O[C@@H]1CO[C@H]2[C@@H]1OC[C@@H]2Nc1nccc(-c2cccc(F)c2)n1,-3.1,i
Cc1csc(NC(=O)c2ccc3c(c2)OCCN(CCC(F)(F)F)C3)n1,2.4,35.5µM*
SMILES,IP6K1 inhibitor,KDM5B inh
C1CCC(CN2CCn3c(nnc3C3CCCNC3)C2)CC1 (stereo not given),4.8,25.1µM*
CCCn1cnc2c1c(=O)n(Cc1csc(C(C)C)n1)c(=O)n2C,.,i
CCOc1ccccc1CNC(=O)c1cc(NC(C)=O)cc2nc(C)ccc12,14.4,14.1µM*
O=C(Cn1nc2n(c1=O)CCCC2)Nc1ccc2c(c1)OCO2,2.1,i
CC(=O)NCC(=O)N1Cc2ccccc2CC2(CCCCN2CC2CCCC2)C1 (stereo not given),-8.7,?
COc1cccc(C(=O)/C(=C/c2cccs2)c2nc3ccccc3o2)c1,.,i
Cc1ccc2c(C(=O)NCc3ccccc3C(F)(F)F)cc(NC(=O)C(C)C)cc2n1,4.1,25.1µM*
CN(c1cc(=O)c2ccnc(N3CCOCC3)c2o1)C1CCOCC1,-17.5,?
Cc1ccc(NC(=O)C2CC(=O)N(c3n[nH]c4cccc(F)c34)C2)nc1 (stereo not given),-10.0,i
COc1ccc(NC(=O)c2cc(NC(=O)C3CCC3)cc3nc(C)ccc23)cc1,7.1,25.1µM*
c1ccc(Nc2cc3c(cn2)NCCN(Cc2ccsc2)C3)cc1,-16.6,35.5µM*
CCOCCCNC(=O)NCC1Cn2cccc2CN1Cc1ccccc1 (stereo not given),-10.9,28.2µM*
O=C(NCCc1ccccn1)c1nc(-c2ccccc2)cc2[nH]ccc12,-4.3,i
COc1ccccc1-c1cccc(CN2CCCC(C(=O)NCc3cccc(C(F)(F)F)c3)C2)c1 (stereo not given),1.0,.
Cc1cc(N2C(=O)C(O)=C(C(=O)c3cc4ccccc4o3)C2c2ccc(F)cc2)no1 (stereo not given),.,i
O=C(NCCCc1ccccc1)C1(c2ccc(Cl)cc2)CCOCC1,7.3,.
CCn1c(CO)nnc1C1CC(NC(=O)c2cnn3cc(C)cnc23)C1 (stereo not given),12.7,28.2µM*!
CCCN1C(C(=O)c2ccccc2)=C(OC(=O)COc2ccc(C)cc2)c2ccccc2S1(=O)=O,-16.7,?
O=C(NCC(F)(F)F)c1cc(C2CC2)nc2onc(C3CCCNC3)c12 (stereo not given),6.8,?
N#CC1C(=O)Nc2scc(-c3ccc(-c4ccccc4O)cc3)c2C1=O (stereo not given),-23.1,.
COc1cc(C(=O)OC2/C=C(\C)CCC3OC3(C)CC(O)[C@@H]2C(C)C)cc(OC)c1OC (stereo not given in full),.,i
Oc1ccccc1CN1CCNc2cc(-c3ccccc3)ncc2C1,-9.3,?
COc1ncccc1-c1cc2[nH]ccc2c(C(=O)NCc2c(C)cc(C)[nH]c2=O)n1,-2.5,i
O=C(NCC(F)(F)F)c1ccc2c(c1)C1(CCN(CC3CC3)C1)CN2Cc1ccccc1 (stereo not given),19.4,20µM*
O=C1CC2(CCN(C(=O)c3ccccc3)CC2)Oc2ccccc21,1.5,31.6µM*
SMILES,IP6K1 inhibitor,KDM5B inh
CN1CCC2(C1)CN(CC1CC1)c1ccc(C(=O)NCc3cccs3)cc12 (stereo not given),-1.7,?
NC(=O)CN1CCC(C(=O)NCc2cn3cccnc3n2)CC1,21.4,28.2µM*
CCN1C(C(=O)c2ccccc2)=C(OC(=O)COc2ccc(C)cc2)c2ccccc2S1(=O)=O,-15.9,?
CC1=C[C@@H](CNc2ccccn2)[C@H](C(C)C)C[C@H]1Cc1nnc(-c2cncn2C)o1,-3.5,35.5µM*
NC(=O)C1CCCN(CCNc2cc(-c3ccccc3)nc3ccnn23)C1 (stereo not given),14.4,31.6µM*
CC(Cc1cccnc1)Nc1cc(-c2ccccc2F)nc2ccnn12 (stereo not given),-14.8,28.2µM*
Cc1cn2nc(-c3nc(C4CCCN(C(=O)c5sccc5C)C4)no3)cc2c(=O)[nH]1 (stereo not given),10.4,25.1µM*
CC(=O)Nc1cccc(C(C)NC(=O)Nc2cccc(Cl)c2Cl)c1 (stereo not given),.,i
C=CC[C@H]1CC(C)=C[C@H](CC=C)N1Cc1ccc(CN(C)S(C)(=O)=O)o1,2.6,14.1µM*
O=C(NCCc1ccccc1)Nc1cccc(-c2ccc(N3CCCCC3)nn2)c1,-9.7,?
COc1cccc(CC(=O)NC(C)C(=O)N2CCN(c3ccccn3)CC2)c1 (stereo not given),29.9,25.1µM*
COC(=O)c1nc2ccccc2nc1NCCc1ccc(C)cc1,.,i
COCCCNC(=O)c1cc2cc(S(=O)(=O)N(C)C)ccc2n1C,.,i
CC(C)CNc1ccc2c(n1)C(C)(C(=O)NCc1cccnc1)CN(Cc1ccccc1)C2 (stereo not given),-1.9,?
COCc1ccc2c(c1)c(OC(C)(C)C(=O)NC1CC1)nn2CCC(C)C,-7.1,39.8µM*
O=C(NCc1nnc2c(-c3nc(C4CC4)no3)cccn12)c1cc(F)ccc1F,16.5,28.2µM*
CNS(=O)(=O)c1ccc(C(=O)NCC(=O)O)cc1,.,i
Cn1ncc(N2CCC(CNC(=O)c3cccc4ncccc34)C2)cc1=O (stereo not given),1.9,i
O=C(NCCN1CCCC1)c1ccc(-c2ccc(N3CCSCC3)nc2)cc1,-7.1,25.1µM*
